Results on 35 compounds are retold here after PubChem BioAssay.

Activity calls are given as the source filed them.

The nature of the first experiment: probe aLefty1 binding on compound microarray – biochemical, small-molecule microarray, 635/667 nm fluorescence, primary screen (AID 1153).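 Also: score merges spot fluorescence with signal-to-noise ratio from the scanned slide images.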 To be noted: higher = more signal.
For the compound `CC(C)N1C(=O)C[C@@](C(=O)NCCN2CCOCC2)(c2ccc([N+](=O)[O-])cc2)[C@H]1c1ccc(CO)cc1`, the composite z-score was -0.832. `C[N+](C)(C)CCCC[C@@H]1NC(=O)[C@H]2C[C@@H](C(=O)NCCCCCNC(=O)CS)[C@@H](c3cccc(OCCO)c3)N2C1=O`: the composite z-score turned out to be 0.144. Consider `[N-]=[N+]=Nc1ccccc1[C@@H]1OC(c2ccc(OCCCO)cc2)=N[C@]1(Cc1ccccc1)C(=O)NCCN1CCOCC1`, for which the composite z-score stood at 0.142. Turning to `CCOC(=O)C[C@H]1[C@H](OC(=O)c2ccccc2-c2ccccc2)[C@@H](NC(=O)C2CCCCC2)c2cc(OCCCO)ccc2N1C(=O)c1ccc2ccccc2n1`, the composite z-score was -0.167. `NC(=O)N1C(=O)C2C(C1=O)C1C=C(CCCO)C2C(c2ccc(CN3CCCC3)cc2)N1Cc1sc2ccccc2c1Cl` (centres undefined) displayed a composite z-score of -0.251. On the same count and under the same terms, as for `CC(C)(C)N1CC=CC23O[C@@H]4/C=C\CCCOC(=O)C4[C@H]2C(=O)N(CCCO)[C@@H]3C1=O` (some centres undefined), the figure is 0.0927; as for `CC(C)N1C(=O)c2ccccc2[C@](C)(C(=O)NCC(F)(F)F)[C@@H]1c1ccc(CO)cc1`, 0.402. `COc1ccc(C#Cc2ccc3c(c2)[C@]2(C(=O)N3)[C@H](C(=O)O)[C@H]3C(=O)O[C@H](c4ccccc4)[C@H](c4ccccc4)N3[C@@H]2c2ccccc2OCCO)cc1` displayed a composite z-score of -0.707. As for `CCCCCC1=C2CNC(Cc3ccccc3)(C(=O)OC)C=C2C(C)C1=O` (centres undefined), the composite z-score turned out to be 0.568. `CCCCCCc1nc(-c2ccc(-c3ccc(Cl)c(Cl)c3)o2)cc2c1[Si](C(C)C)(C(C)C)OC2` returned a composite z-score of -0.193. With `COC(=O)[C@H](Cc1ccccc1)N1CC2=CCCC=C[C@@H]2[C@H]1[C@H](O)Cc1ccccc1`, the composite z-score is 0.315. With `COC(=O)[C@@]1(Cc2ccc(F)cc2)[C@H]2c3cc(C(=O)N4CCCC4)n(CCc4ccccn4)c3C[C@H]2CN1C(=O)c1ccccc1`, the composite z-score was 0.413. Compound `O=C1N(CCS(=O)(=O)c2ccccc2)c2ccccc2C[C@]12N=C(c1ccc(OCCCO)cc1)O[C@@H]2c1ccccc1` displayed a composite z-score of 0.732. The same measure, in the same setting: as for `C=CCN1C(=O)[C@]2(O[C@H](CCn3cc([C@H](O)c4ccccc4)nn3)[C@@H]([Si](C)(C)c3ccc(OC)cc3)[C@@H]2C)c2cc(NC(=O)c3ccc(OC)cc3)ccc21`, the figure is 0.179; as for `C=C(COC)C(=O)CC[C@@H](OC(C)=O)c1ccccc1OCCO`, -0.152. As for `COC(=O)[C@@]1(Cc2ccc(F)cc2)[C@H]2c3cc(C(=O)N4CCCC4)n(Cc4ccccn4)c3C[C@H]2CN1C(=O)c1ccccc1`, the composite z-score was 0.0479. On the same count and under the same terms, the result for `C=CCOC(=O)[C@@H]1[C@H]2C(=O)O[C@H](c3ccccc3)[C@H](c3ccccc3)N2[C@H](c2ccc(OCCOC(=O)[C@H]3C[C@H]4C(=O)NCC(=O)N4[C@H]3c3cccc(OCCO)c3)cc2)[C@@]12C(=O)Nc1ccc(I)cc12` reads 0.248. The same measure, in the same setting: as for `COC(=O)C[C@H]1O[C@@]2(C[C@@H]1[Si](C)(C)C)C(=O)N(C)c1ccccc12`, the figure is 0.14. Take `CN(C)CCCC[C@@H]1NC(=O)[C@@H]2C[C@H](C(=O)NCCCCCCNC(=O)CS)[C@H](c3ccc(O)cc3)N2C1=O`: the composite z-score amounted to 0.0013. Regarding `CCOC(=O)C1=CC[C@@H](c2ccc(OC)cc2)N(S(=O)(=O)c2ccc(C)cc2)[C@H]1CC`, the composite z-score was -0.0018. The compound `C=C(CCCC)/C(=C/C[C@H](OC(=O)c1ccncc1)c1ccc(OCCO)cc1)c1cnc2ccccc2c1` came in with a composite z-score of 0.127. Regarding `COC(=O)[C@@]1(Cc2ccc(F)cc2)[C@H]2c3cc(C(=O)N4CCCC4)n(Cc4cc(F)cc5c4OCOC5)c3C[C@H]2CN1C(=O)c1ccccc1`, the composite z-score was determined as 0.617. Still for that read-out and setting: the result for `C=C(CCCC)C(=O)CC[C@H](OC(=O)c1ccccc1-c1ccccc1C(=O)O)c1ccc(OCCO)cc1` reads -0.199; that for `C[N+](C)(C)CCCCNC(=O)[C@H]1C[C@H]2C(=O)N[C@@H](Cc3ccccc3)C(=O)N2[C@H]1c1cccc(OCCO)c1`, 0.186.

A further experiment can be described thus: plasmodial surface anion channel blockers, osmotic lysis – cell-based, P. falciparum Indochina, OD700, 1 h, primary screen (AID 1154). To be noted: P. falciparum Indochina infected RBC osmotic lysis, higher = more signal, called active from +8 up or from −8 down.
For `COC(=O)C(CC#Cc1ccc2c(c1)[C@]1(C(=O)N2)[C@H](C(=O)NC[C@H](O)c2ccccc2)[C@H]2C(=O)O[C@H](c3ccccc3)[C@H](c3ccccc3)N2[C@@H]1c1ccccc1OCCO)C(=O)OC`, the z-score was 4.2 (inactive). On to `CN(C)CCCNC(=O)[C@@]1(Cc2ccccc2I)c2ccccc2C(=O)N(C2CCCCC2)[C@H]1c1ccc(CO)cc1`, for which the z-score is 2.37 (inactive). The same measure, in the same setting: as for `CN1C(=O)C2C=CC(C(O)c3ccc(-c4ccccc4)s3)N(NC(=O)OC(C)(C)C)C2C1=O` (centres undefined), the figure is 0.976 (inactive); as for `CCCNC(=O)[C@@]1(Sc2ccc(C)cc2)CC(=O)N(Cc2ccccc2Cl)[C@@H]1c1ccc(CO)cc1I`, 5.36 (inactive); as for `CN(C)c1ccc(C(O)C2C=CC3C(=O)N(Cc4ccccc4)C(=O)C3N2n2cnnc2)cc1` (centres undefined), 0.0651 (inactive). On the same count and under the same terms, as for `C[C@@H]1ON(c2ccccc2)[C@H](c2ccccc2)[C@H]1C(=O)O`, the figure is 0.348 (inactive); as for `O=C1[C@H]2C=C(I)[C@H](C[C@@H]2c2ccccc2)[C@@]12CO2`, 0.613 (inactive). For the compound `C=CCC(OC(C)=O)[C@@H]1[C@@H](N(Cc2ccc(-c3cccc(C(F)(F)F)c3)o2)C(=O)c2ccc(-c3ccccc3)cc2)c2cc(OCCCO)ccc2N1C(=O)c1ccc2ccccc2c1` (some centres undefined), the z-score was 0.7 (inactive).

For the compound `O=C(NCc1ccc(F)cc1)[C@H]1C[C@H]2C(=O)N3CCC[C@H]3C(=O)N2[C@H]1c1ccc(O)cc1`, the z-score was 1.25 (inactive).

Consider `N#Cc1ccc(NN2C(C(O)C3CC=CCC3)C=CC3C(=O)N(c4ccccc4)C(=O)C32)cc1` (centres undefined), for which the z-score is 16.9 (active). The same measure, in the same setting: as for `CCCNC(=O)[C@@]1(c2ccc([N+](=O)[O-])cc2)CC(=O)N(C(C)C)[C@@H]1c1ccc(CO)cc1`, the figure is 1.4 (inactive); as for `CC(C)N1C(=O)C[C@@](C(=O)NCCN2CCOCC2)(c2ccc([N+](=O)[O-])cc2)[C@H]1c1ccc(CO)cc1`, 1.63 (inactive).

For the compound `C[N+](C)(C)CCCC[C@@H]1NC(=O)[C@H]2C[C@@H](C(=O)NCCCCCNC(=O)CS)[C@@H](c3cccc(OCCO)c3)N2C1=O`, the z-score is 1.59 (inactive). Still for that read-out and setting: the result for `[N-]=[N+]=Nc1ccccc1[C@@H]1OC(c2ccc(OCCCO)cc2)=N[C@]1(Cc1ccccc1)C(=O)NCCN1CCOCC1` reads 30.2 (active); that for `CCOC(=O)C[C@H]1[C@H](OC(=O)c2ccccc2-c2ccccc2)[C@@H](NC(=O)C2CCCCC2)c2cc(OCCCO)ccc2N1C(=O)c1ccc2ccccc2n1`, 3.85 (inactive); that for `NC(=O)N1C(=O)C2C(C1=O)C1C=C(CCCO)C2C(c2ccc(CN3CCCC3)cc2)N1Cc1sc2ccccc2c1Cl` (centres undefined), 3.48 (inactive). In the case of `CC(C)(C)N1CC=CC23O[C@@H]4/C=C\CCCOC(=O)C4[C@H]2C(=O)N(CCCO)[C@@H]3C1=O` (some centres undefined), the z-score was 0.46 (inactive). Same read-out and setting: as for `CC(C)N1C(=O)c2ccccc2[C@](C)(C(=O)NCC(F)(F)F)[C@@H]1c1ccc(CO)cc1`, the figure is 0.834 (inactive); as for `COc1ccc(C#Cc2ccc3c(c2)[C@]2(C(=O)N3)[C@H](C(=O)O)[C@H]3C(=O)O[C@H](c4ccccc4)[C@H](c4ccccc4)N3[C@@H]2c2ccccc2OCCO)cc1`, -0.357 (inactive). Turning to `CCCCCC1=C2CNC(Cc3ccccc3)(C(=O)OC)C=C2C(C)C1=O` (centres undefined), the z-score is 2.16 (inactive). In the case of `CCCCCCc1nc(-c2ccc(-c3ccc(Cl)c(Cl)c3)o2)cc2c1[Si](C(C)C)(C(C)C)OC2`, the z-score is 3.45 (inactive).

Take `COC(=O)[C@H](Cc1ccccc1)N1CC2=CCCC=C[C@@H]2[C@H]1[C@H](O)Cc1ccccc1`: the z-score was 1.31 (inactive). The same measure, in the same setting: as for `COC(=O)[C@@]1(Cc2ccc(F)cc2)[C@H]2c3cc(C(=O)N4CCCC4)n(CCc4ccccn4)c3C[C@H]2CN1C(=O)c1ccccc1`, the figure is 1.8 (inactive). Still for that read-out and setting: as for `O=C1N(CCS(=O)(=O)c2ccccc2)c2ccccc2C[C@]12N=C(c1ccc(OCCCO)cc1)O[C@@H]2c1ccccc1`, the figure is 26.3 (active). In the case of `C=CCN1C(=O)[C@]2(O[C@H](CCn3cc([C@H](O)c4ccccc4)nn3)[C@@H]([Si](C)(C)c3ccc(OC)cc3)[C@@H]2C)c2cc(NC(=O)c3ccc(OC)cc3)ccc21`, the z-score is 5.48 (inactive). Turning to `C=C(COC)C(=O)CC[C@@H](OC(C)=O)c1ccccc1OCCO`, the z-score was 1.73 (inactive).

For the compound `COC(=O)[C@@]1(Cc2ccc(F)cc2)[C@H]2c3cc(C(=O)N4CCCC4)n(Cc4ccccn4)c3C[C@H]2CN1C(=O)c1ccccc1`, the z-score is 2.2 (inactive). On the same count and under the same terms, as for `C=CCOC(=O)[C@@H]1[C@H]2C(=O)O[C@H](c3ccccc3)[C@H](c3ccccc3)N2[C@H](c2ccc(OCCOC(=O)[C@H]3C[C@H]4C(=O)NCC(=O)N4[C@H]3c3cccc(OCCO)c3)cc2)[C@@]12C(=O)Nc1ccc(I)cc12`, the figure is 1.5 (inactive); as for `COC(=O)C[C@H]1O[C@@]2(C[C@@H]1[Si](C)(C)C)C(=O)N(C)c1ccccc12`, -1.14 (inactive); as for `CN(C)CCCC[C@@H]1NC(=O)[C@@H]2C[C@H](C(=O)NCCCCCCNC(=O)CS)[C@H](c3ccc(O)cc3)N2C1=O`, 1.19 (inactive).

Take `CCOC(=O)C1=CC[C@@H](c2ccc(OC)cc2)N(S(=O)(=O)c2ccc(C)cc2)[C@H]1CC`: the z-score was 2.22 (inactive).

In the case of `C=C(CCCC)/C(=C/C[C@H](OC(=O)c1ccncc1)c1ccc(OCCO)cc1)c1cnc2ccccc2c1`, the z-score is 26.5 (active). On to `COC(=O)[C@@]1(Cc2ccc(F)cc2)[C@H]2c3cc(C(=O)N4CCCC4)n(Cc4cc(F)cc5c4OCOC5)c3C[C@H]2CN1C(=O)c1ccccc1`, for which the z-score is 3.29 (inactive). Same read-out and setting: the result for `C=C(CCCC)C(=O)CC[C@H](OC(=O)c1ccccc1-c1ccccc1C(=O)O)c1ccc(OCCO)cc1` reads 12.3 (active); that for `C[N+](C)(C)CCCCNC(=O)[C@H]1C[C@H]2C(=O)N[C@@H](Cc3ccccc3)C(=O)N2[C@H]1c1cccc(OCCO)c1`, 5.34 (inactive).
